Screening results as filed in PubChem BioAssay.
Fam108B inh: mouse Fam108B serine hydrolase inhibitors, primary screen, counter-screen for RBBP9 inhibitor project, biochemical, fluorescence polarization | recombinant Fam108B, FP-Rh probe fluorescence polarization | inhibition, % at 9.51 µM | 300,000 tested, 0.33% active;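 active = inhibition above the screen mean inhibition plus 3 SD, computed separately per campaign, cut at about 18% in these data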;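 also: inhibitors lower polarization as less probe binds the enzyme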
LYPLA1 inh: LYPLA1 inhibitors, primary screen, counter-screen for PME1 inhibitor project, biochemical, fluorescence polarization, FP-Rh probe ABPP; inhibition, % at 5.9 µM; Acyl-protein thioesterase 1 (Homo sapiens), O75608; 320,000 tested, 0.16% active; recombinant LYPLA1;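 active = inhibition above the mean of all tested compounds plus 3 SD, set per campaign, cut at about 14% in these data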;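 also: inhibitors block serine hydrolase probe labeling of LYPLA1 so polarization falls; 0% = enzyme with DMSO and 100% = wells lacking LYPLA1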
PAD4 inh: human PAD4 inhibitors, primary screen, biochemical, fluorescence polarization, 1536-well format. Protein-arginine deiminase type-4 (Homo sapiens), Q9UM07. recombinant PAD4, RCA probe fluorescence polarization. inhibition, % at 6.36 µM. 330,000 tested, 0.41% active;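 active = percent inhibition above a cutoff equal to the mean of all tested compounds plus 3 SD, cut at about 15% in these data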;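 also: 0% = PAD4 with RCA probe and DMSO and 100% = probe without PAD4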
Target sequence (Q9UM07 whole entry, looked up): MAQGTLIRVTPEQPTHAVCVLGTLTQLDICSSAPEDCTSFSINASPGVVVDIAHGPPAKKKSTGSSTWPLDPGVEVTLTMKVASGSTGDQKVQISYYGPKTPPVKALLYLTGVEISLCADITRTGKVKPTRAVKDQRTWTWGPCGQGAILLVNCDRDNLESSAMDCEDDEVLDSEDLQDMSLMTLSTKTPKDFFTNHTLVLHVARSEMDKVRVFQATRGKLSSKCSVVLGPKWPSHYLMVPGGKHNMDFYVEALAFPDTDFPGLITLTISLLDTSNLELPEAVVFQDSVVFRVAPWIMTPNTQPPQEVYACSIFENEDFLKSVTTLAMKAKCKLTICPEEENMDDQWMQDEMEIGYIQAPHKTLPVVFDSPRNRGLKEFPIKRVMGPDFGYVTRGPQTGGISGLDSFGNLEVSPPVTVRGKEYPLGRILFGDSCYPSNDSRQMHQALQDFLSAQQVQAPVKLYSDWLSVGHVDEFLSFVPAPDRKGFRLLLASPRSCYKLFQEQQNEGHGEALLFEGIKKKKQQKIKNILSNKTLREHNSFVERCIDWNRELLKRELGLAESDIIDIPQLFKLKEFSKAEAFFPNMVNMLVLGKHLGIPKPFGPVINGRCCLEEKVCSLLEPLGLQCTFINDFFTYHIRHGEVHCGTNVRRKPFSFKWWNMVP
PME-1 primary: PME-1 inhibitors via competitive probe labeling, primary screen, biochemical, fluorescence polarization, FP-Rh probe, HTS | Protein phosphatase methylesterase 1 (Homo sapiens), Q9Y570 | inhibition, % at 5.9 µM | AID 2130, 2009 | 320,000 tested, 0.53% active | recombinant PME-1;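 active = inhibition above the campaign mean of all compounds plus 3 SD, cut at about 26% in these data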;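 also: competitive labeling of PME-1 active site by serine hydrolase directed probe; 0% = PME-1 with DMSO and 100% = wells lacking PME-1 enzyme; inhibitors block probe labeling so polarization falls and inhibition rises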
LYPLA2 counter: LYPLA2 inhibitors, primary screen, counter-screen for PME1 inhibitor project, biochemical, fluorescence polarization, FP-Rh probe ABPP | Acyl-protein thioesterase 2 (Homo sapiens), O95372 | recombinant LYPLA2 | inhibition, % at 5.9 µM | 320,000 tested, 0.38% active | AID 2177, 2009;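 active = inhibition above the screen-wide mean plus 3 SD, limit set per campaign, cut at about 26% in these data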;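 also: 0% = LYPLA2 with DMSO and 100% = wells lacking LYPLA2 enzyme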
GSTO1 inh: inhibitors of recombinant GSTO1, primary screen, counter-screen for RBBP9 inhibitor project, biochemical, fluorescence polarization; inhibition, % at 5.96 µM; Glutathione S-transferase omega-1 (Homo sapiens), P78417; 300,000 tested, 1.1% active; activity-based probe fluorescence polarization;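 active = inhibition above the campaign mean inhibition plus 3 SD, cut at about 35% in these data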;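 also: 0% = GSTO1-1 with DMSO and 100% = wells lacking GSTO1-1 enzyme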
* marks the source's active call; other numbers are inactive results; . = not tested or not shown. An excerpt weighted towards active compounds, which were near 1.8% of everything screened.

SMILES	Fam108B inh	LYPLA1 inh	PAD4 inh	PME-1 primary	LYPLA2 counter	GSTO1 inh
CC(C)c1ccc2c(c1)C1(NN=C(c3ccccc3)S1)C(=O)N2 (centres undefined)	7	2	1	33*	5	-23
Cc1ccc(NC(=O)COC(=O)c2ccc([N+](=O)[O-])s2)c(C)c1	3	-3	-10	0	3	35*
CCCCN(C(=O)CSc1nnnn1C)c1c(N)n(Cc2ccccc2)c(=O)[nH]c1=O	-1	4	4	8	8	-2
COC(=O)[C@H](Cc1c[nH]c2ccccc12)NC(=O)NCc1ccccc1	7	-4	-3	0	-10	0
CCc1ccccc1NC(=O)c1ccc([N+](=O)[O-])s1	2	-5	-6	-2	-1	41*
CCOC(=O)C1=C(C)c2ccccc2OC1(CC)C(=O)OCC (centres undefined)	.	.	-3	.	.	.
COc1ccc(NC(=O)c2noc(C(C)C)c2[N+](=O)[O-])cc1	-3	-4	-5	-4	-1	33
CCN(CC)C(=O)c1csc(Nc2cccc3ccccc23)n1	1	5	-1	37*	3	8
Cc1ccc(NC(=O)c2sc3nc4c(c(-c5ccco5)c3c2N)CCC4)cc1	0	-9	-5	15	-2	7
COc1ccccc1-c1c(C#N)c(N)nc2c1CCc1ccccc1-2	-1	-8	-14	40*	-13	18
O=C(COc1ccc(Cl)cc1)NC1=NN(c2ccccc2)C(=O)C1	6	-4	-9	7	4	40*
O=C(N/N=C/c1c[nH]c2ccccc12)c1cc(-c2ccc3ccccc3c2)n[nH]1	11	-33	3	29*	-15	-76
COc1cc(OC)cc(-c2nnc(Sc3ccc(C=O)cc3[N+](=O)[O-])o2)c1	14	-1	26*	5	10	18
COc1ccc(/C=N\NC(=O)c2cc(O)c(O)c(O)c2)cc1CN1CCN(c2ccc(F)cc2)CC1	14	-19	-3	21	-18	52*
COCCNC(=O)C(c1ccc(C)cc1)N(Cc1cccs1)C(=O)CCC(=O)Nc1ccccn1 (centres undefined)	-5	1	1	-1	0	-6
BrC(=C\c1ccccc1)/C=N/Nc1nc2ccccc2[nH]1	0	-5	-7	-28	-5	37*
CCS(=O)(=O)CCSc1nc2ccccc2o1	3	3	0	-1	10	12
COc1ccc(OC)c(NC(=O)CCNS(=O)(=O)c2cc(Br)cnc2N)c1	2	-1	-6	-1	3	2
CC1CCN(S(=O)(=O)c2ccc3c(c2)N(CC(=O)NCCCN2CC(C)CC(C)C2)C(=O)CS3)CC1 (centres undefined)	3	1	-3	3	0	1
CCc1ccc(CNc2ccc3c(c2)ncn3CC)cc1	0	4	3	2	11	4
O=c1[nH]cc(N=Cc2cc(Cl)cc(Cl)c2O)c(=O)[nH]1	-1	3	-9	2	6	42*
O=c1[nH]c(C2CCN(S(=O)(=O)c3ccc(C(F)(F)F)cc3)CC2)nc2c1nnn2Cc1ccc(F)cc1	-3	-3	6	68*	2	-9
Cc1ccc(C(=O)NC(=S)NNC(=O)CC#N)cc1	-1	1	4	5	0	35*
CC(C)c1ccc(NS(=O)(=O)c2ccc(-n3cccn3)cc2)cc1	-7	-2	1	-2	2	35*
C=CCn1c(=O)[nH]c2nc3cc(N=CN(C)C)c(C)cc3nc2c1=O	3	-3	3	-6	-1	8
SMILES	Fam108B inh	LYPLA1 inh	PAD4 inh	PME-1 primary	LYPLA2 counter	GSTO1 inh
Cc1cccc(C)c1NS(=O)(=O)c1ccc(NC(=O)c2ccc(Cl)c([N+](=O)[O-])c2)cc1	-10	-1	2	33*	-39	-14
COc1cc(NC(=O)c2onc(C)c2Cl)cc(OC)c1OC	0	5	1	-6	2	3
CC(=O)c1cccc(N2Cc3ccccc3C2=NC(=O)CCl)c1	-1	-1	-4	-1	3	78*
CC(=O)N(c1ccc2oc(=O)sc2c1)S(=O)(=O)c1cccs1	3	1	12	-5	3	27
Cc1ccccc1Sc1ccc(N)cn1	-1	-1	1	-1	5	9
Nc1ccc2nc3c(=O)n(CCc4ccccc4)c(=O)[nH]c3nc2c1	6	6	14	39*	7	11
CC(=O)c1ccc(NC(=O)CC2Nc3cccc4cccc(c34)NC2=O)cc1 (centres undefined)	7	-6	-8	12	-3	41*
CCn1c(=S)sc2c(=O)n(CC(=O)NC(C)CCc3ccccc3)c(C)nc21 (centres undefined)	-4	-3	0	-2	-3	35*
CN(C)C=Nc1ccccc1C1C=NNC1=O (centres undefined)	1	-3	-9	28*	-2	1
CCCCn1c2ccccc2c2nnc(SCC(=O)NC3=NN=C(c4ccccc4)CS3)nc21	1	2	21*	2	-1	-9
CCOC(=O)C1=C(COC(=O)/C=C/c2cccc(OC)c2OC)NC(=O)NC1C (centres undefined)	2	-8	-1	-2	-1	3
Cc1ccc(C(=O)c2c3ccccc3[n+]([O-])n2CCC(=O)O)cc1	1	-1	-1	6	-7	-2
Nc1nc(Oc2ccc(F)cc2)c(Br)c(=O)[nH]1	0	-1	2	5	-2	5
CCOc1ccc(S(=O)(=O)N2CCN(CC(O)COc3cccc([N+](=O)[O-])c3)CC2)cc1 (centres undefined)	0	-4	-5	1	-1	-6
N#CC1=C(N)C(C#N)(C#N)C(c2cccnc2)C2CN(C(=O)OCc3ccccc3)CC=C12 (centres undefined)	0	3	1	28*	16	23
O=C(CSc1nnc(-c2ccccn2)n1Cc1ccco1)c1ccccc1	-4	-3	-1	-7	0	0
Oc1[nH]c2ccccc2c1C=Nc1ccc2c(c1)OCO2	2	0	3	31*	-1	-1
CS(=O)(=O)Nc1cccc(C2=NN(S(C)(=O)=O)C(c3ccc4c(c3)OCO4)C2)c1 (centres undefined)	2	-3	-1	15	5	0
Cc1cc(/C=C2\SC(=S)NC2=O)c(C)n1C	-2	-5	-6	-7	1	46*
Cc1cccc(NC(=O)CN2C(=O)COc3ccc(Cl)cc32)c1	0	-2	3	-2	40*	3
